Results from PubChem BioAssay AID1159580 (chemical genetic matrix, 2015).
About 2,000 (36%) of roughly 5,500 compounds were called active. Another 18% or so got no clear call; they are omitted. Cut-off read from the data, not from the text of the source: active = normalized growth mostly below about 0.91 (no sharp cut-off); inconclusive = no clear call, values can overlap the other calls; inactive = mostly above about 0.92. The list shows a part of the results.

Assay: chemical genetic growth profiling, strain panel (AID 1159580);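 note: tested at 20 µM; growth read once vehicle control cultures reached saturation at 30 °C; 1 = growth at the plate median or of vehicle wells; lower values mean less growth of the strain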
Conditions: growth OD

Measured: normalized growth

CC(=O)NS(=O)(=O)c1ccc(N)cc1
inactive: S. cerevisiae deletion strains, locus YJR066W, strain TOR1, stronger effect = lower value 0.931 | S. cerevisiae deletion strains, locus YKL009W, strain mrt4, stronger effect = lower value 0.975 | S. cerevisiae deletion strains, locus YKL068W, stronger effect = lower value 0.989 | S. cerevisiae deletion strains, locus YKL085W, strain MDH1 (second series), stronger effect = lower value 0.982 | S. cerevisiae deletion strains, locus YKL085W, strain MDH1, stronger effect = lower value 0.982 | S. cerevisiae deletion strains, locus YKL160W, strain elf1, stronger effect = lower value 1 | S. cerevisiae deletion strains, locus YKL190W, strain CNB1, stronger effect = lower value 0.997 | S. cerevisiae deletion strains, locus YKR001C, strain vps1, stronger effect = lower value 0.975 | S. cerevisiae deletion strains, locus YKR026C, strain gcn3, stronger effect = lower value 1.01 | S. cerevisiae deletion strains, locus YKR091W, strain srl3, stronger effect = lower value 1.01 | S. cerevisiae deletion strains, locus YLL001W, strain dnm1, stronger effect = lower value 1 | S. cerevisiae deletion strains, locus YLL026W, stronger effect = lower value 1.01 | S. cerevisiae deletion strains, locus YLL041C, strain sdh2, stronger effect = lower value 1.02 | S. cerevisiae deletion strains, locus YLR027C, strain aat2, stronger effect = lower value 1.01 | S. cerevisiae deletion strains, locus YLR039C, strain RIC1, stronger effect = lower value 1 | S. cerevisiae deletion strains, locus YLR058C, strain SHM2, stronger effect = lower value 0.992 | S. cerevisiae deletion strains, locus YLR102C, strain apc9, stronger effect = lower value 0.988 | S. cerevisiae deletion strains, locus YLR113W, strain HOG1, stronger effect = lower value 0.983 | S. cerevisiae deletion strains, locus YLR221C, strain rsa3, stronger effect = lower value 1.01 | S. cerevisiae deletion strains, locus YLR258W, strain gsy2, stronger effect = lower value 1.01 | S. cerevisiae deletion strains, locus YLR262C, strain YPT6 (second series), stronger effect = lower value 1.03 | S. cerevisiae deletion strains, locus YLR262C, strain YPT6, stronger effect = lower value 1 | S. cerevisiae deletion strains, locus YLR268W, strain sec22, stronger effect = lower value 0.945 | S. cerevisiae deletion strains, locus YLR320W, strain mms22, stronger effect = lower value 1.01 | S. cerevisiae deletion strains, locus YLR330W, strain CHS5, stronger effect = lower value 0.993 | S. cerevisiae deletion strains, locus YLR342W, strain FKS1 (second series), stronger effect = lower value 0.992 | S. cerevisiae deletion strains, locus YLR342W, strain FKS1, stronger effect = lower value 1.01 | S. cerevisiae deletion strains, locus YLR357W, strain rsc2, stronger effect = lower value 1.04 | S. cerevisiae deletion strains, locus YLR370C, strain arc18, stronger effect = lower value 1.01 | S. cerevisiae deletion strains, locus YLR371W, strain rom2, stronger effect = lower value 0.98 | S. cerevisiae deletion strains, locus YLR384C, strain iki3, stronger effect = lower value 1.01 | S. cerevisiae deletion strains, locus YLR418C, strain cdc73, stronger effect = lower value 0.968 | S. cerevisiae deletion strains, locus YML016C, strain PPZ1, stronger effect = lower value 0.99 | S. cerevisiae deletion strains, locus YML032C, strain rad52, stronger effect = lower value 0.976 | S. cerevisiae deletion strains, locus YML120C, strain ndi1, stronger effect = lower value 1.01 | S. cerevisiae deletion strains, locus YML124C, strain tub3, stronger effect = lower value 0.977 | S. cerevisiae deletion strains, locus YMR058W, strain fet3, stronger effect = lower value 1.03 | S. cerevisiae deletion strains, locus YMR078C, strain ctf18, stronger effect = lower value 0.985 | S. cerevisiae deletion strains, locus YMR125W, strain sto1, stronger effect = lower value 1 | S. cerevisiae deletion strains, locus YMR129W, stronger effect = lower value 1.01 | S. cerevisiae deletion strains, locus YMR205C, strain PFK2, stronger effect = lower value 1.02 | S. cerevisiae deletion strains, locus YMR223W, strain ubp8, stronger effect = lower value 0.996 | S. cerevisiae deletion strains, locus YMR231W, strain pep5, stronger effect = lower value 1.01 | S. cerevisiae deletion strains, locus YMR307W, strain GAS1, stronger effect = lower value 0.985 | S. cerevisiae deletion strains, locus YNL067W, strain RPL9B, stronger effect = lower value 1 | S. cerevisiae deletion strains, locus YNL071W, strain lat1, stronger effect = lower value 0.999 | S. cerevisiae deletion strains, locus YNL128W, strain TEP1, stronger effect = lower value 0.978 | S. cerevisiae deletion strains, locus YNL183C, strain NPR1, stronger effect = lower value 0.951 | S. cerevisiae deletion strains, locus YNL209W, strain ssb2, stronger effect = lower value 1.03 | S. cerevisiae deletion strains, locus YNL233W, strain BNI4, stronger effect = lower value 0.993 | S. cerevisiae deletion strains, locus YNL248C, strain rpa49, stronger effect = lower value 1.03 | S. cerevisiae deletion strains, locus YNL250W, strain rad50, stronger effect = lower value 0.971 | S. cerevisiae deletion strains, locus YNL271C, strain bni1, stronger effect = lower value 0.973 | S. cerevisiae deletion strains, locus YNL298W, strain CLA4, stronger effect = lower value 0.974 | S. cerevisiae deletion strains, locus YNL307C, strain MCK1, stronger effect = lower value 0.97 | S. cerevisiae deletion strains, locus YNL322C, strain KRE1 (second series), stronger effect = lower value 0.995 | S. cerevisiae deletion strains, locus YNL322C, strain KRE1, stronger effect = lower value 0.992 | S. cerevisiae deletion strains, locus YNR049C, strain mso1, stronger effect = lower value 1.01 | S. cerevisiae deletion strains, locus YNR052C, strain pop2, stronger effect = lower value 0.977 | S. cerevisiae deletion strains, locus YOL006C, strain TOP1, stronger effect = lower value 1.02 | S. cerevisiae deletion strains, locus YOL012C, strain htz1 0.651 | S. cerevisiae deletion strains, locus YOL147C, strain pex11, stronger effect = lower value 0.985 | S. cerevisiae deletion strains, locus YOR001W, strain rrp6, stronger effect = lower value 1.02 | S. cerevisiae deletion strains, locus YOR061W, strain CKA2, stronger effect = lower value 0.989 | S. cerevisiae deletion strains, locus YOR069W, strain VPS5, stronger effect = lower value 0.984 | S. cerevisiae deletion strains, locus YOR070C, strain gyp1, stronger effect = lower value 1.02 | S. cerevisiae deletion strains, locus YOR080W, strain dia2, stronger effect = lower value 1.01 | S. cerevisiae deletion strains, locus YOR083W, strain WHI5, stronger effect = lower value 1 | S. cerevisiae deletion strains, locus YOR106W, strain vam3, stronger effect = lower value 1.02 | S. cerevisiae deletion strains, locus YOR136W, strain idh2, stronger effect = lower value 0.996 | S. cerevisiae deletion strains, locus YOR144C, strain elg1, stronger effect = lower value 0.987 | S. cerevisiae deletion strains, locus YOR184W, strain ser1, stronger effect = lower value 0.989 | S. cerevisiae deletion strains, locus YOR231W, strain MKK1, stronger effect = lower value 0.997 | S. cerevisiae deletion strains, locus YOR265W, strain rbl2, stronger effect = lower value 1.01 | S. cerevisiae deletion strains, locus YOR270C, strain vph1, stronger effect = lower value 1.04 | S. cerevisiae deletion strains, locus YOR290C, strain snf2, stronger effect = lower value 1 | S. cerevisiae deletion strains, locus YOR316C, strain cot1, stronger effect = lower value 0.982 | S. cerevisiae deletion strains, locus YPL051W, strain arl3, stronger effect = lower value 1.02 | S. cerevisiae deletion strains, locus YPL078C, strain atp4, stronger effect = lower value 1.01 | S. cerevisiae deletion strains, locus YPL106C, strain sse1, stronger effect = lower value 1.01 | S. cerevisiae deletion strains, locus YPL240C, strain hsp82, stronger effect = lower value 1.02 | S. cerevisiae deletion strains, locus YPL241C, strain CIN2, stronger effect = lower value 0.995 | S. cerevisiae deletion strains, locus YPL256C, strain CLN2, stronger effect = lower value 1 | S. cerevisiae deletion strains, locus YPR119W, strain clb2, stronger effect = lower value 0.995 | S. cerevisiae deletion strains, locus YPR141C, strain kar3, stronger effect = lower value 0.981 | S. cerevisiae deletion strains, locus YPR163C, strain tif3, stronger effect = lower value 0.982 | S. cerevisiae deletion strains, locus YPR167C, strain met16, stronger effect = lower value 0.982 | S. cerevisiae deletion strains, strain wtn01, stronger effect = lower value 0.969 | S. cerevisiae strains, strain wild type, stronger effect = lower value 1
